Test results reported in PubChem BioAssay (NCATS).
Records with an inconclusive call do not appear. The source made the active and inactive calls. The call rests on the fitted dose curve; in most records, active means well fitted inhibition curve with a large enough effect; inconclusive means small, poorly fitted or top-dose-only effect; inactive means no such curve, though single readings can be large or run the other way.

Each molecule was assayed on Zika virus NS2B-NS3 protease (linked construct) (assay: Primary screen NINDS Rhodamine qHTS for Zika virus inhibitors (AID 1347160; further: nearly all actives have a fitted effect of over 55% in size)). Details: purified NS2B-NS3 protease, Rhodamine110 substrate fluorescence; series mostly up to 57.1 µM.
Summary of the method: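 Rhodamine110-peptide cleavage (1.5 µM substrate) by 25 nM linked NS2B-NS3 enzyme at pH 8.0 (Tris, Tween 20), after 15 min RT preincubation with compounds; 15-min fluorescence change normalized to controls and Hill-fitted.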

| Compound | outcome |
| --- | --- |
| COc1cc(C(=O)OC(COCCC(C)C)CN2CCOCC2)cc(OC)c1OC (stereo not given) | inactive |
| C=CC[N+]1([C@H]2C[C@H]3[C@@H]4CC[C@H]5C[C@H](OC(C)=O)[C@@H](N6CCCCC6)C[C@]5(C)[C@H]4CC[C@]3(C)[C@H]2OC(=O)CC)CCCCC1 | inactive |
| O=C1[C@@H]2[C@H]3CC[C@H](C3)[C@@H]2C(=O)N1CCCCN1CCN(c2ncccn2)CC1 | inactive |
| CC(=O)O[C@@H]1C(=O)O[C@@H]2[C@H]1OC(=O)[C@@H]2OC(C)=O | inactive |
| CCOC(=O)c1ccc(OCCN2C[C@H](O)[C@@H](O)[C@H](O)[C@H]2CO)cc1 | inactive |
| CCOC(=O)c1ccc(NC(=O)CN2CCCCC2)cc1 | inactive |
| CC(=O)Oc1ccc(C2(c3ccc(OC(C)=O)cc3)Oc3ccccc3NC2=O)cc1 | inactive |
| CC1c2ccccc2CN1NC(=O)c1ccc(Cl)c(S(N)(=O)=O)c1 (stereo not given) | inactive |
| CCN1CCN(c2cc(-c3ccc(F)cc3)c3c(n2)CCCCCC3)CC1 | inactive |
| CC(=O)[C@H]1CC[C@H]2[C@@H]3C=CC4=CC(=O)CC[C@@]4(C)[C@@H]3CC[C@]12C | inactive |
